Test [1] has as its system Wnt5a (protein binding on small-molecule microarray). As to the kind of experiment: Wnt5a binders on small-molecule microarray, primary screen, biophysical, 635/667 nm fluorescence (AID 1142).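 Note: fluorescence read at 667 nm with signal to noise per printed feature.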 The note with it: 635 nm fluorescence, higher = more signal.
A short description of test [2]: cell viability in Huh7 cells, primary screen, cytotoxicity control for HCV replication inhibitor project, CellTiter-Glo luminescence, basal, 48 h (AID 1143).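 Note: Huh7 hepatoma cells carrying a hepatitis C replication reporter with no stimulus; test concentration not given here.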 To be noted: Huh7 HCV replicon, higher = more signal, called active from +8 up or from −8 down. Background: ATP-based viability assays read luminescence as a measure of living cells.
Test [3] can be described thus: P. aeruginosa biofilm formation inhibitors, primary screen, PAO1 strain, BacTiter-Glo luminescence, LB-PBS (AID 1144). The note with it: 12 h, higher = more signal.
Test [4] can be described thus: CREB reporter modulators without forskolin, primary screen, cell-based, PC12, CRE-LacZ reporter, unstimulated (AID 1145). To be noted: no forskolin, luminescence, 4.5 h, higher = more signal, called active from +8 up or from −8 down.
Test [5] in a line: CREB reporter modulators under forskolin, primary screen, cell-based, PC12, CRE-LacZ reporter, forskolin-stimulated (AID 1146).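 Note: PC12 cells with 6xCRE LacZ reporter stimulated by forskolin 10 µM; beta-galactosidase reporter signal reflecting CREB driven transcription.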 The note with it: luminescence, 4.5 h, higher = more signal, called active from +8 up or from −8 down.
Test [6] concerns the target Streptavidin (Streptomyces avidinii) (UniProt P22629). As to the kind of experiment: streptavidin binders on small-molecule microarray, primary screen, artefact control for SMM compound annotation, biophysical, 635/667 nm fluorescence (AID 1147).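 Note: signal reflects streptavidin binding to arrayed compounds as a control protein.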 The note with it: streptavidin binding, higher = more signal.
The nature of test [7]: small-molecule binders of probe aInhba, primary screen, biochemical, small-molecule microarray, 635/667 nm fluorescence (AID 1148).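 Note: score merges 667nm spot fluorescence with signal-to-noise for antibody binding to printed compounds.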 To be noted: higher = more signal.
The target in test [8] is Torsin-1A (Homo sapiens) (UniProt O14656). As to the kind of experiment: torsin A binders from cell lysate, primary screen, small-molecule microarray, wild-type, 635/667 nm (AID 1149). The note with it: COS7 hTOR1A-WT lysate, 635 nm fluorescence, higher = more signal.
Sequence of Torsin-1A (Homo sapiens) (O14656 whole entry, looked up): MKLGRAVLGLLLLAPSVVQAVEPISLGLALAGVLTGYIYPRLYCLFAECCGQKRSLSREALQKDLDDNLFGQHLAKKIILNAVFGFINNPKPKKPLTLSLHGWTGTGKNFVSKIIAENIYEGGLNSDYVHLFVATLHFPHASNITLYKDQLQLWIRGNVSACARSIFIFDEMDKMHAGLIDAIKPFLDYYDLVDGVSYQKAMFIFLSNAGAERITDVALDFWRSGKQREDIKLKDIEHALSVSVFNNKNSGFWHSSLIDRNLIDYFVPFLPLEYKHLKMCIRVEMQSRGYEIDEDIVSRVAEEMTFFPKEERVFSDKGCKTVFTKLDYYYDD
Test [9] has the same target. As to the kind of experiment: small-molecule binders of mutant TOR1A in lysate, primary screen, cell lysate, small-molecule microarray, COS7 lysate, 635/667 nm fluorescence (AID 1150).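 Note: score pools 667 nm emission and signal to noise measuring lysate protein binding.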 To be noted: COS7 hTOR1A mutant lysate, 635 nm fluorescence, higher = more signal.
The subject of test [10] is Sonic hedgehog protein (Shh). The test is described as follows: small-molecule binders of Shh protein, primary screen, biochemical, small-molecule microarray, 635/667 nm fluorescence (AID 1151).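 Note: Shh protein binding to compounds spotted on small-molecule microarray slides; score combines spot fluorescence intensity with signal-to-noise across triplicate slides.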 The note with it: small-molecule microarray binding, 635 nm fluorescence; higher = more signal.
Test [11] in a line: E. coli DRC41 culture turbidity changes, primary screen, E. coli filamentation inducer project, strain DRC41, OD650, 48 h (AID 1152).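 Note: E. coli MC1000 strain DRC41 lacking acrAB efflux pump and sulA.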 To be noted: E. coli DRC41 (acrAB sulA), higher = more signal, called active from +8 up or from −8 down.
The nature of test [12]: small-molecule binders of probe aLefty1, primary screen, biochemical, small-molecule microarray, 635/667 nm fluorescence (AID 1153).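 Note: score merges spot fluorescence with signal-to-noise ratio from the scanned slide images.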 To be noted: higher = more signal.
Test [13] is described as follows: PSAC antagonists in infected red cells, primary screen, cell-based, P. falciparum Indochina, OD700, 1 h (AID 1154). The note with it: P. falciparum Indochina infected RBC osmotic lysis, higher = more signal, called active from +8 up or from −8 down.
A short description of test [14]: PSAC antagonists in infected red cells, primary screen, cell-based, P. falciparum Indochina, OD700, 2 h (AID 1155).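 Note: lysis reports solute entry through the parasite surface anion channel PSAC; channel blockers reduce lysis of infected cells.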 The note with it: P. falciparum Indochina infected erythrocytes, osmotic lysis OD700; higher = more signal, called active from +8 up or from −8 down.
Test [15] is described as follows: osmotic lysis modulators in infected erythrocytes, primary screen, PSAC antagonist project, cell-based, P. falciparum Indochina, OD700, 3 h (AID 1156). The note with it: higher = more signal, called active from +8 up or from −8 down.
Test [16] is described as follows: PSAC antagonists in infected red cells, primary screen, cell-based, P. falciparum Indochina, OD700, 18 h (AID 1157). The note with it: P. falciparum Indochina infected erythrocytes, osmotic lysis OD700, 18 h; higher = more signal, called active from +8 up or from −8 down.
The nature of test [17]: modulators of S6 phosphorylation in cells, primary screen, cell-based, A549, cytoblot, luminescence, serum-stimulated (AID 1158).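 Note: serum-stimulated A549 lung adenocarcinoma cells; signal is phosphorylated S6 detected by cytoblot immunostaining with HRP secondary.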 The note with it: A549 phospho-S6 cytoblot, 5 h, higher = more signal.
Test [18] has as its target NADPH oxidase 2 (Homo sapiens) (UniProt P04839). The test is described as follows: NOX2-dependent H2O2 signal modulators, primary screen, NOX inhibitor project, cell-based, HEK293-NOX2, PMA-stimulated, Amplex Red fluorescence (AID 1159). Note: test concentration not given here. To be noted: 45 min, higher = more signal, called active from +8 up or from −8 down.
Test [19] addresses NADPH oxidase 4 (Homo sapiens) (UniProt Q9NPH5). The test is described as follows: NOX4-dependent H2O2 signal modulators, primary screen, NOX inhibitor project, cell-based, HEK293-NOX4, tetracycline-induced, Amplex Red fluorescence (AID 1160). The note with it: 45 min, higher = more signal, called active from +8 up or from −8 down.
In test [20] the target is NADPH oxidase 5 (Homo sapiens) (UniProt Q96PH1). The test is described as follows: NOX5-dependent H2O2 signal modulators, primary screen, NOX inhibitor project, cell-based, HEK293-NOX5, Amplex Red fluorescence (AID 1161). The note with it: HEK293-NOX5, ionomycin, 45 min, higher = more signal.
Sequence of NADPH oxidase 5 (Homo sapiens) (Q96PH1 whole entry, looked up): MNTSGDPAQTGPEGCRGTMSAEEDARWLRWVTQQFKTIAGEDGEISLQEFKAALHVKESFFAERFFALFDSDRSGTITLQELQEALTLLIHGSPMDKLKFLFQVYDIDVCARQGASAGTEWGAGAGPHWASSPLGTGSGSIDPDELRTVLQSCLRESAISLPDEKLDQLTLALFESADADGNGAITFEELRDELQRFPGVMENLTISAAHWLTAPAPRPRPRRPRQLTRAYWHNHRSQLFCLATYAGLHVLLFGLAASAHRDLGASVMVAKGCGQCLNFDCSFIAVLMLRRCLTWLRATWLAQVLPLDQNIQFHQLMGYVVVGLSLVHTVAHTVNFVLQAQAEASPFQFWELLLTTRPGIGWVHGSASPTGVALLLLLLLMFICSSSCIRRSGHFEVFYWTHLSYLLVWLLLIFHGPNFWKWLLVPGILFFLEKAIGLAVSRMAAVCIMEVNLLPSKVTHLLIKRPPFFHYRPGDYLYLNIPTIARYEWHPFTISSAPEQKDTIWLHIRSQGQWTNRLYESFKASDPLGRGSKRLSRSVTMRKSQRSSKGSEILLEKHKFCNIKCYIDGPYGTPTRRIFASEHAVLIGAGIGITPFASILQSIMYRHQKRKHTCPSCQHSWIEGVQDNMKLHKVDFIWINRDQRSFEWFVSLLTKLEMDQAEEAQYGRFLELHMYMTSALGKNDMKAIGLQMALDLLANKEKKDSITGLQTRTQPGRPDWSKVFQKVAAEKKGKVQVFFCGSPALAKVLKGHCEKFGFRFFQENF

Activity calls are given as the source filed them. Unless noted, the rule behind the calls is not given here.

Sequence of NADPH oxidase 4 (Homo sapiens) (Q9NPH5 whole entry, looked up): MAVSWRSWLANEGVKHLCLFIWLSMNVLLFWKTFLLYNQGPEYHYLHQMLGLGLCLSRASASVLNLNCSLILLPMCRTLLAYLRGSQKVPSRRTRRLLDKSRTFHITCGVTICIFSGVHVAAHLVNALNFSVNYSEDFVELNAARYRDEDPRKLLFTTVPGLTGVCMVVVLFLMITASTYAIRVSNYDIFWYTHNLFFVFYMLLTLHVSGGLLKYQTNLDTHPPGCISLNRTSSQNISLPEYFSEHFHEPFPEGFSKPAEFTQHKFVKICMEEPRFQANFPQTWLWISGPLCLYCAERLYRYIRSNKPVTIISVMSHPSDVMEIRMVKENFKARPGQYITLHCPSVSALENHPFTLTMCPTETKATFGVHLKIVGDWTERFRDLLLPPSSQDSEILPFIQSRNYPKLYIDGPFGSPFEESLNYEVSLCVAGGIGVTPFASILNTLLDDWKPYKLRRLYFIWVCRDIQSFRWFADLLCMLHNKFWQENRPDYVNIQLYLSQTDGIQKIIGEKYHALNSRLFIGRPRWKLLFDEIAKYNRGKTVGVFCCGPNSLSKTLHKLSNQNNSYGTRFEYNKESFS
Sequence of NADPH oxidase 2 (Homo sapiens) (P04839 whole entry, looked up): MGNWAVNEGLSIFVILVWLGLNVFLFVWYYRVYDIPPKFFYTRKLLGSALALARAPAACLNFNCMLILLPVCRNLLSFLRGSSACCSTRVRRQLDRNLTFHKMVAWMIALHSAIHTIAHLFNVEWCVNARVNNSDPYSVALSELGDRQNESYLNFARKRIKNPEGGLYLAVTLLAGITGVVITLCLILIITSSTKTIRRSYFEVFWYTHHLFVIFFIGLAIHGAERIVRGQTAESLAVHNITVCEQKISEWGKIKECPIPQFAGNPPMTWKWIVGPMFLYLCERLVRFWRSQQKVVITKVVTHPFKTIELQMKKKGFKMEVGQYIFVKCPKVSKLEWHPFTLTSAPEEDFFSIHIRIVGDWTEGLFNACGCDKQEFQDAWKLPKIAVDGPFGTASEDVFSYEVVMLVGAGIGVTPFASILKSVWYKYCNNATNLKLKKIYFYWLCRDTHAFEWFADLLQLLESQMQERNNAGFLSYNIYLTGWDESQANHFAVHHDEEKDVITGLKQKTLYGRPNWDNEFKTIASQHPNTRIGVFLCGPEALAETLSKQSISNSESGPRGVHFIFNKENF
Sequence of Streptavidin (Streptomyces avidinii) (P22629 whole entry, looked up): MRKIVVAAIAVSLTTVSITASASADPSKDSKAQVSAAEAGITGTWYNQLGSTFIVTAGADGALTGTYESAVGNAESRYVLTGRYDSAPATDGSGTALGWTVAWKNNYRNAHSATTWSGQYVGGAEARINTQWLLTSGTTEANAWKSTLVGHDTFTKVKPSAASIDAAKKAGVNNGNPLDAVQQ

In the case of `CC(CCC(=O)OC[C@H]1O[C@H](C#Cc2ccccc2)C=C[C@@H]1Oc1ccc(C)cc1)=NOC(C)CN1CCCCc2nc(C)c(C)cc21` (stereo not given in full), the composite z-score was -0.271 in [1]; -0.0512 in [6]; -0.246 in [7]; -0.453 with Torsin-1A (Homo sapiens) [8]; -0.269 in the test with Torsin-1A (Homo sapiens) [9]; 0.517 in [10]. The same compound showed a composite z-score in test [12] of -0.191. In addition, the z-score in test [2] is -1.13 (inactive); in test [3] it was 0.455 (inactive); in test [4], -0.561 (inactive); in [5], 1.1 (inactive); in test [11] it was -0.131 (inactive); in test [13], 4.27 (inactive). Also, the z-score in [14] was 0.459 (inactive); in test [15] it was 0.983 (inactive); in test [16], 0.662 (inactive); in test [17], -0.487; in test [18], -0.802 (inactive); in test [19], -0.341 (inactive). The compound also yielded a z-score in test [20] of -0.461.
As for `COc1ccc(O[C@H]2C=C[C@@H](c3ccccc3)O[C@@H]2COC(=O)NCc2cccc3ccccc23)cc1`, the composite z-score is -0.092 in test [1]; 0.493 in test [6]; -0.218 in [7]; 0.0485 in the test with Torsin-1A (Homo sapiens) [8]; 0.225 with Torsin-1A (Homo sapiens) [9]; 0.401 in test [10]. Besides, the composite z-score in [12] was -0.0046. For the same compound, the z-score in [2] was -1.55 (inactive); in test [3], 0.928 (inactive); in test [4] it was 0.745 (inactive); in test [5] it was 1.56 (inactive); in test [11], -0.286 (inactive); in test [13], 2.71 (inactive). The z-score in test [14] was 0.896 (inactive); in [15], -0.119 (inactive); in [16] it was 0.515 (inactive); in [17], -0.553; in test [18], 0.5 (inactive); in test [19] it was -0.0581 (inactive). In test [20], this compound registered a z-score of -0.406.
As to `COC(=O)[C@H](Cc1ccccc1)NC(=O)[C@@H](C)CO`, the composite z-score in [1] is 0.276; in test [6], 0.311; in test [7], 0.284; with Torsin-1A (Homo sapiens) [8], 0.0847; in the test with Torsin-1A (Homo sapiens) [9], 0.0866; in [10], 0.643. Moreover, in test [12], the composite z-score was 0.174. Also, the z-score in test [2] is -2.36 (inactive); in test [3], -1.61 (inactive); in test [4], -0.0684 (inactive); in [5], 0.563 (inactive); in test [11], -0.388 (inactive); in test [13] it was 0.0772 (inactive). Besides, the z-score in test [14] was -0.824 (inactive); in test [15], 0.811 (inactive); in test [16], -1.87 (inactive); in test [17], 1.92; in test [18] it was 0.966 (inactive); in test [19] it was 0.185 (inactive). This compound also returned a z-score in test [20] of -2.94.
Consider `CCN1C(=O)[C@H]2[C@H]3[C@H](O)[C@H](O)CC(=NO[C@H](C)c4cn([C@@H]5COC[C@H]5O)nn4)[C@@H]3CC[C@H]2C1=O`, for which the composite z-score is 0.0122 in test [1]; 0.079 in test [6]; -0.0468 in [7]; 0.174 with Torsin-1A (Homo sapiens) [8]; 0.0806 with Torsin-1A (Homo sapiens) [9]; 0.0707 in test [10]. Besides, in [12], the composite z-score is -0.322. Further, the z-score was 0.654 (inactive) in [2]; -0.332 (inactive) in test [3]; 0.0013 (inactive) in test [4]; 0.446 (inactive) in [5]; -0.712 (inactive) in test [11]; 2.21 (inactive) in test [13]. For the same compound, the z-score in test [14] was 0.76 (inactive); in [15] it was 0.436 (inactive); in test [16], 0.564 (inactive); in test [17], -0.582; in [18], 0.477 (inactive); in [19] it was 0.226 (inactive). The compound further gave a z-score in test [20] of 0.919.
Consider `CC(C)(C)N1C(=O)[C@H]2[C@H]3[C@H](O)[C@H](O)CC(=NOC[C@@H](O)COCc4ccco4)[C@H]3CC[C@H]2C1=O`, for which the composite z-score in test [1] is -0.0267; in test [6] it was 0.422; in test [7], -0.0279; with Torsin-1A (Homo sapiens) [8], 0.506; in the test with Torsin-1A (Homo sapiens) [9] it was 0.465; in test [10] it was -0.0386. In [12], the composite z-score was found to be 0.21. The z-score was 0.186 (inactive) in [2]; -0.486 (inactive) in test [3]; 0.701 (inactive) in test [4]; -0.113 (inactive) in test [5]; 0.0965 (inactive) in test [11]; 1.18 (inactive) in [13]. Moreover, the z-score in [14] was -0.423 (inactive); in test [15], 0.0556 (inactive); in test [16], 0.33 (inactive); in test [17], -0.159; in [18], 0.119 (inactive); in [19], 0.0791 (inactive). The compound also came in with a z-score in test [20] of 0.188.
Take `CC(C)[C@H](NC(=O)OC(C)(C)C)[C@@H](O)CC(=O)C(C)(C)C`: the composite z-score in test [1] is -0.103; in test [6] it was 0.247; in test [7], -0.148; with Torsin-1A (Homo sapiens) [8], 0.322; with Torsin-1A (Homo sapiens) [9], 0.0647; in test [10], 0.473. The composite z-score in [12] is -0.267. The z-score in test [2] was 0.207 (inactive); in test [3], -1.09 (inactive); in test [4] it was -0.795 (inactive); in test [5], -0.422 (inactive); in test [11], 0.14 (inactive); in test [13] it was -0.0522 (inactive). The z-score in [14] was 0.0094 (inactive); in test [15], 0.155 (inactive); in test [16] it was 0.126 (inactive); in test [17] it was 0.372; in test [18], 2.2 (inactive); in test [19] it was 0.34 (inactive). In addition, the z-score in test [20] was 0.195.
On to `COCOc1ccc(Br)cc1C(=O)C=Cc1ccc2c(c1)OCO2`, for which the composite z-score in test [1] was -0.18; in test [6], -0.0743; in test [7], -0.182; in the test with Torsin-1A (Homo sapiens) [8], 0.61; with Torsin-1A (Homo sapiens) [9], 0.281; in [10], 0.487. The compound also showed a composite z-score in [12] of -0.103. In addition, the z-score in test [2] is -3.9 (inactive); in [3], -1.46 (inactive); in test [4], 15.5 (active); in [5], 5.69 (inactive); in [11], 0.677 (inactive); in [13], 8.25 (active). For the same compound, the z-score was -0.0749 (inactive) in [14]; 0.365 (inactive) in [15]; -1.11 (inactive) in [16]; 0.835 in [17]; 0.187 (inactive) in test [18]; 0.138 (inactive) in test [19]. For the same compound, in test [20], the z-score is -1.03.
In the case of `CCCNC(=O)OC[C@H]1O[C@H](CCON=C[C@@H](NS(=O)(=O)c2ccc(C)cc2)[C@H](C)C=CCC(=O)OC)C=C[C@@H]1Oc1ccc(OC)cc1`, the composite z-score in test [1] was -0.208; in test [6] it was -0.0974; in test [7] it was 0.316; with Torsin-1A (Homo sapiens) [8], 0.0067; with Torsin-1A (Homo sapiens) [9] it was 0.488; in test [10], -0.0635. This compound also registered a composite z-score in test [12] of 0.0633. Besides, the z-score in test [2] was -1.47 (inactive); in [3], 0.169 (inactive); in [4] it was 3.17 (inactive); in test [5] it was 0.26 (inactive); in test [11], 0.0368 (inactive); in test [13], 5.01 (inactive). Besides, the z-score was 1.2 (inactive) in [14]; 0.518 (inactive) in test [15]; 0.441 (inactive) in test [16]; -0.81 in test [17]; 0.173 (inactive) in test [18]; 0.361 (inactive) in test [19]. The z-score in test [20] was -0.746.
